From PubChem BioAssay AID652097 (National Center for Advancing Translational Sciences (NCATS), 2013)
Calls of active or inactive are those of the source.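 Rule for the calls: active = microscopy shows reduced glucosylceramide buildup in Gaucher patient macrophages after treatment; inactive = no reduction in glucosylceramide buildup seen.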

Assay: Extended Characterization of Activators of N370S glucocerebrosidase as a Potential Chaperone Treatment of Gaucher Disease: GC accumulation
Settings: N370S Gaucher macrophages, immunofluorescence microscopy
From the text: Glucocerebrosidase (GCase) catalyzes the hydrolysis of beta-glucocerebroside (GC) to glucose and ceramide in lysosomes. Mutations in the glucocerebrosidase gene result in Gaucher disease, an autosomal recessive lysosomal storage disorder. Many of the mutations encountered in patients with Gaucher disease are missense alterations that may cause misfolding, decreased stability and/or mistrafficking of this lysosomal protein. […] These inhibitors include iminosugar analogs and other inhibitors that were discovered as part of previous work. However, the enhancement of enzyme activity by the chaperone action of an enzyme inhibitor must be balanced against the direct inhibition of the enzyme. […] In this extended characterization of our probe, we have further characterized the activity of probes in relevant models of Gaucher disease. This assay attempts to quantitate translocated glucocerebrosidase protein in patient-derived macrophages following extended compound incubation. NIH Chemical Genomics Center [NCGC] NIH Molecular Libraries Probe Production Centers Network [MLPCN] MLPCN Grant: MH086442 Assay Submitter (PI): Ellen Sidransky, NHGRI
Macrophages derived from N370S/N370S Gaucher patients and a control were seeded in Lab-Tek 4 chamber slides (Fisher Scientific, Pittsburgh, PA). After compound treatment, cells were fixed in 3% paraformaldehyde. […]

Compound	outcome
C#Cc1ccc(NC(=O)c2cnn3c(C)cc(C)nc23)cc1	active; decreased
